Only some compounds are listed: those with a hit (about 7.3% of all), similar ones and a draw of the others.
NPC1 prom act – NPC1 promoter activation | Huh7 NPC1 promoter luciferase reporter, 24 h | Potency, µM (doses to about 9.22 µM), for inactives: top-dose activation, most hits filed as activators | 320,000 compounds, 2.4% hits | AID 485313; note: % of control where 0% means no effect; nearly all actives have a fitted effect of over 60% in size
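Stable NPC1-promoter luciferase Huh7 line; cpd (DMSO) 24 h, 37 °C, 5% CO2; Amplite luciferase reagent 10 min RT; luminescence readout. qHTS format.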
ELG1 genotoxic – induces genotoxicity in HEK293T cells with luciferase-tagged ELG1. HEK293T ELG1-luciferase reporter, luminescence, 16 h. Potency, µM (series often up to 46 µM), for inactives: at the highest dose activity change, positive = activation, most hits filed as activators. 330,000 compounds, 1.3% hits. AID 504466; note: % of control where 0% means no effect; nearly all actives have a fitted effect of over 60% in size
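HEK293T cells expressing luciferase-tagged ELG1 were treated with compound or DMSO for 16 hr at 37°C. Luciferase activity was then read after 30 min with ONE-Glo at room temperature; rising signal flags genetic stress.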
p53 reactivation – re-activators of mutant p53; H1299 p53-A138V BP100-luciferase reporter, luminescence, 24 h; Potency, µM (series often up to 92.2 µM), without a hit: top-dose activity change, positive = activation, actives largely listed as activators; 320,000 compounds, 0.063% hits; note: % of control where 0% means no effect; nearly all actives have a fitted effect of over 45% in size
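p53-null H1299 cells stably carrying temperature-sensitive p53-A138V and a BP100-luciferase reporter were pinned with compounds (4-point, 1:5 series) and held 24 hrs at 37 deg C. Luminescence was read 10 min after detection reagent.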
FLuc modulator – inhibits or activates purified firefly luciferase, miR-21 counter-screen. purified FLuc, Km substrates, luminescence inhibition. Potency, µM (series often up to 57.5 µM), inactives show at the highest dose activity change, negative = inhibition, actives largely listed as inhibitors. P08659. 360,000 compounds, 6.9% hits. AID 588342;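 note: plate controls were vehicle for no effect and reference inhibitor for full effect; nearly all actives have a fitted effect of over 55% in size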
Target sequence (P08659 whole entry, looked up): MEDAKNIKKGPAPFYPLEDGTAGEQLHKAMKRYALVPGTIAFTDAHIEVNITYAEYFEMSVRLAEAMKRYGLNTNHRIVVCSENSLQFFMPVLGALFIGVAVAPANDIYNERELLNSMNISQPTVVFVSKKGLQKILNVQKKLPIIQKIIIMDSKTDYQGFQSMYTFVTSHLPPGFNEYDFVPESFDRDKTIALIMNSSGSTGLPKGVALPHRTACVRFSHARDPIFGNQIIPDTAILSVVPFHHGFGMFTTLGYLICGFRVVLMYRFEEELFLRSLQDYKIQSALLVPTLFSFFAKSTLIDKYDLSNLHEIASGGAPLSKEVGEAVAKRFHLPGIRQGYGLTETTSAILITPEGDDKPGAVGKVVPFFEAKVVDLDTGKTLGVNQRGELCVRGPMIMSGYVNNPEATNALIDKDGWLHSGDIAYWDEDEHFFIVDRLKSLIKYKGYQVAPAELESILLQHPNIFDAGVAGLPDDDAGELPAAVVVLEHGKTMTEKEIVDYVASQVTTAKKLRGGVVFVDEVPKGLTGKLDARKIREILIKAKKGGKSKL
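Purified P. pyralis luciferase, 10 nM final, with Km-level 10 uM D-luciferin and 10 uM ATP in 50 mM Tris acetate pH 7.5, 10 mM Mg acetate, 0.01% Tween-20, 0.05% BSA; 6-point qHTS titration about 60 µM downward; luminescence read.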
SMN2 splice enh – increases expression of the SMN2 splice variant; HEK293 SMN2-luciferase splicing reporter, luminescence, 30-36 h; Potency, µM (series often up to 46.1 µM), inactives show at the top dose activity change, positive = activation, usual class: activators; 210,000 compounds, 2.8% hits; AID 1458; note: % of control where 0% means no effect; nearly all actives have a fitted effect of over 55% in size
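qHTS luciferase splicing reporter: luminescence rises when SMN2 exon 7 is included in transfected HEK293 cells. Compound exposure lasted 30-36 h at 37C, with 4.5 mM final sodium butyrate as control, followed by a ONE-Glo read.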
Rab9 promoter act – activators of Rab9 promoter. Huh7 Rab9 promoter-luciferase reporter, luminescence, 24 h. Potency, µM (series often up to 9.22 µM), without a hit: at the highest dose activation, negative = inhibition, hits mostly activators. 320,000 compounds, 2.8% hits. AID 485297; note: % of control where 0% means no effect; nearly all actives have a fitted effect of over 60% in size
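Quantitative HTS format; Huh7 Rab9-luciferase reporter cells (1500/well) receive compound 2 h post-plating, incubate 24 h at 37 °C, then get luciferase reagent for 10 min before luminescence reading.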
An asterisk follows results filed as active; ? = inconclusive; . = not tested or not shown; [ ] = another dose, or the depositor's remark. Calls come from the whole dose curve; as a rule, active = well fitted curve in the direction sought with a large enough effect; inconclusive = small, poorly fitted or top-dose-only effect, or another doubt; inactive = no such curve, though single readings can be large; an effect the other way counts as inactive or inconclusive. Potency is the fitted concentration of half-maximal effect.

SMILES	NPC1 prom act	ELG1 genotoxic	p53 reactivation	FLuc modulator	SMN2 splice enh	Rab9 promoter act
CCc1ccccc1N(CC)C(=O)c1c(C)oc2ncnc(N3CCOCC3)c12	.	.	.	24.7%	.	.
CS(=O)(=O)N1CCc2cc(C(=O)NCc3ccccc3)ccc21	.	.	.	-0.3%	0.5%	.
c1c2c(cc3sc(N4CCOCC4)nc13)OCCO2	0.398µM*	0.326µM*	-14.1%	0.953µM*	1.12µM*	0.501µM*
Cc1ccccc1NC(=O)COc1ccccc1C	3.6%	11.4%	.	?	.	5.2%
O=C(NC1CC1)c1sc2cc([N+](=O)[O-])ccc2c1Cl	13.3%	1.0%	17.0%	?	3.0%	11.6%
CC(=O)Oc1ccccc1C(=O)O	0.3%[46.1 µM]	.	.	.	20.1%	2.2%[46.1 µM]
CC(=O)N1CCC2(CC1)CCN(C(=O)Nc1cccc(F)c1)CC2	.	.	.	.	-17.6%	.
Cc1nsc(Nc2ccccc2)c1C#N	8.9%	-8.0%	-2.4%	4.2%	-18.1%	1.2%
CCOc1ccc(C2C(C(=O)Nc3ccccc3C)=C(C)Nc3nnnn32)cc1 (configuration not stated)	.	.	.	0.3%	-4.4%	.
Cc1ccc2c(Cl)c(C(=O)Nc3cccnc3)sc2c1	2.82µM*	0.2%	24.8%	1.9µM*	?	3.98µM*
Cc1ccc2nc(=O)c(NNc3ccccc3)cnc2c1	?	?	13.6%	?	17.8µM*	?
O=c1sc2ccccc2n1CCCOc1ccccc1	3.16µM*	19.5%	18.8%	10.7µM*	?	2.51µM*
CC(=O)Nc1cc(C(=O)Nc2ccc3c(c2)N(C)C(=O)c2ccccc2S3)ccc1C	.	.	.	6.2%	.	.
O=c1[nH]ncc(N/N=C\c2ccncc2)c1Cl	1.4%	?	0.5%	-0.6%	?	-4.9%
COc1cccc(/C=C2\SC(=S)N(CCC(=O)NC3C=CS(=O)(=O)C3)C2=O)c1 (configuration not stated)	21.1%	15.9%	-10.3%	4.78µM*	.	1.8%
COc1ccc(-c2noc(N3CCN(c4ccc(C)cc4)C(C)C3)n2)cc1OC (configuration not stated)	.	.	.	-0.7%	.	.
CC(=O)N1c2ccccc2C(=O)C1N1CCCCC1 (configuration not stated)	7.8%	1.3%	-0.8%	1.1%	2.8%	6.6%
Cc1ccccc1C(=O)NNC(=O)c1ccc(F)cc1	2.4%	12.7%	0.3%	-14.8%	2.8%	20.5%
CS/C(N)=N/C(=S)Nc1cccc(Cl)c1	?	9.2%	17.2%	19µM*	.	?
O=C(N1CCN(c2ccccn2)CC1)C(Cl)(Cl)Cl	6.0%	0.9%	?	-14.2%	3.98µM*	13.7%
COc1cccc(CSc2nc3ccccc3[nH]2)c1	3.55µM*	?	?	4.26µM*	15.8µM*	1µM*
O=C(CCCc1ccccc1)Nc1cccc([N+](=O)[O-])c1	3.55µM*	?	16.3%	?	.	?
O=c1oc2cc(O)ccc2cc1-c1ccc2c(c1)OCCO2	.	.	.	.	17.8µM*	.
Cc1ccc(/C(N)=N/OC(=O)c2ccc3c(c2)OCO3)cc1	3.16µM*	?	?	2.13µM*	12.6µM*	2.82µM*
COc1ccc(C(=O)Nc2ccccc2C(=O)Nc2ccc(C(=O)O)cc2)cc1	?	?	?	0.757µM*	.	?
SMILES	NPC1 prom act	ELG1 genotoxic	p53 reactivation	FLuc modulator	SMN2 splice enh	Rab9 promoter act
CN(N=O)C(=O)N[C@H]1C(O)C(O)C(CO)O[C@@H]1O (some centres not stated)	.	.	.	.	-14.8%	.
BrC(=C\c1ccccc1)/C=N/Nc1nc(N2CCOCC2)nc(N2CCOCC2)n1	-3.8%	-2.7%	25.4%	2.3%	-11.9%[1.84 µM]	-4.2%
COc1ccc(CNC(=O)Nc2cccc(C)c2)cc1	3.16µM*	?	18.4%	?	20.0%	3.98µM*
Cc1ccc(O)c(NC(=O)c2onc(C)c2Cl)c1	18.1%	?	20.9%	16.9µM*	.	-5.9%
Cc1ccc(C(=O)/C=C/c2ccco2)c(O)c1	-2.1%	?	?	9.53µM*	14.9%	0.1%
Cc1ccc(Cn2nc(-c3ccccc3)nc2-c2ccccc2)cc1	?	?	3.8%	15.1µM*	?	3.55µM*
CCSC1=C(C#N)C(c2ccc(C)s2)CC(=O)N1 (configuration not stated)	2.8%	0.5%	0.6%	26.9µM*	0.0%	4.8%
O=C(Nc1ccccc1)N1CCCC2(CCN(C(=O)c3ccco3)CC2)C1	.	.	.	.	-14.4%	.
CC(=O)N1CCc2cc(Br)cc(S(=O)(=O)N3CCN(c4cccc(C(F)(F)F)c4)CC3)c21	.	.	.	-0.9%	-6.8%	.
CCOC(=O)C1=C(C)N(CC(C)C)C(=O)/C1=C\c1ccc(OCC(=O)Nc2ccccc2)cc1	-8.9%	0.1%	8.1%	-2.9%	-16.5%	-3.3%
O=C(O)c1ccc(N=Cc2c(O)ccc3ccccc23)cc1	1.6%	0.6%	.	30.1µM*	.	3.4%
CCOC(=O)c1cc(-c2ccc(OC(F)F)cc2)nc2nc(SC)[nH]c(=O)c12	1.1%	-4.3%	10.8%	6.01µM*	.	-3.7%
CC(C)[C@@H](CC(=O)N[C@@H]1CCCC[C@H]1C(=O)N[C@H](CC(=O)N[C@@H](CCC(=O)O)CC(=O)O)Cc1ccccc1)NC(=O)C[C@H](Cc1c[nH]c2ccccc12)NC(=O)[C@@H]1CNCC[C@H]1N	.	.	.	.	0.1%	.
COc1ccc(-c2cc(C(=O)N3CCCC3)c3ccccc3n2)cc1	28.8%	5.0%[9.26 µM]	7.0%	4.26µM*	.	?
O=C(N/N=C/c1cccnc1)c1cccc(F)c1	5.0%	7.1%	-1.9%	?	.	2.9%
COc1ccccc1NC(CC(=O)c1ccccc1)C(=O)OCC(=O)c1ccc(Br)cc1 (configuration not stated)	19.9%	2.06µM*	?	2.13µM*	26.8%	10.9%
COc1cccc(-c2nnc(NC(=O)c3cccs3)s2)c1	?	?	6.7%	2.39µM*	17.8µM*	?
O=C(c1cc(-c2ccccc2)nc2ccccc12)N1CCCC1	2.2%	-5.7%	-4.3%	?	.	-0.5%
Cc1cc(C(=O)Nc2ccc3c(c2)OCCO3)ccc1[N+](=O)[O-]	0.708µM*	0.517µM*	.	0.757µM*	.	?
CC(C)c1ccc(C2NC(=O)c3ccccc3O2)cc1 (configuration not stated)	4.1%	?	3.8%	9.53µM*	.	15.0%
COc1ccc(-c2nn(-c3ccccc3)cc2C(=O)Nc2ccc(C(=O)O)cc2)cc1	3.9%	-1.4%	5.8%	10.7µM*	.	-2.0%
CCCN1C(=O)S/C(=C/c2ccc(N3CCOCC3)o2)C1=O	25.4%	?	-13.5%	?	.	?
Oc1ccc(O)cc1	-31.9%[46.1 µM]	.	.	.	9.5%	-42.4%[46.1 µM]
O=C(Nc1ccccn1)c1ccc(S(=O)(=O)N2CCCCCC2)cc1	?	9.2µM*	13.4%	16.9µM*	.	?

Screening results from PubChem.
